Measured values taken from PubChem BioAssay (NCATS).
Records with an inconclusive call do not appear. Unmarked numbers belong to inactive results. The source made the active and inactive calls. The call rests on the fitted dose curve; in most records, active means well fitted curve in the direction sought with a large enough effect; inconclusive means small, poorly fitted or top-dose-only effect, or another doubt; inactive means no such curve, though single readings can be large; an effect the other way counts as inactive or inconclusive.

How the values were obtained:
NIH3T3 = assay: Cytotoxic Profiling of Annotated Libraries Using Quantitative High-Throughput Screening (AID 1296008); settings: Five cell lines viability, CellTiter-Glo ATP luminescence, 48-72 h; max response: stronger effect = lower value; further: nearly all actives have a fitted effect of over 60% in size; further: potency means the concentration at half of the fitted maximal effect
Outline: (§1)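 Cells exposed to compounds for 48 or 72 hr at 37 degrees Celsius. Viability read as ATP-coupled luminescence with CellTiter-Glo after 10 min at room temperature.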

MCC-13 = assay: qHTS assay to identify novel small-molecules to repurpose for Merkel cell carcinoma treatment (AID 1296009); settings: MCC and control cell lines, CellTiter-Glo viability, 72 h; series mostly up to 46 µM; further: nearly all actives have a fitted effect of over 60% in size; further: potency means the concentration at half of the fitted maximal effect
Outline: (§2)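 Cells were incubated with compound for 72 hr at 37 degree celsius before CellTiter-Glo addition. Luminescence was normalized with no-cell wells as full cytotoxicity and DMSO as baseline.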

WaGa = assay: as above; settings: MCC and control cell lines, CellTiter-Glo viability, 72 h; series mostly up to 46 µM
Outline: as §2

C33A = assay: Primary qHTS to identify gynecologic anti-cancer compounds using libraries of approved drugs and bioactive compounds (AID 1345084); settings: Gynecologic cancer cell panel viability, ATPlite luminescence, 48 h; series mostly up to 57.5 µM; further: nearly all actives have a fitted effect of over 55% in size
Outline: (§3)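 Five-point cytotoxicity, 48 h drug exposure at 37 C, 5% CO2, on cells seeded 16 h beforehand. ATP content read by ATPlite luminescence.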

CASKI = assay: as above; settings: Gynecologic cancer cell panel viability, ATPlite luminescence, 48 h; series mostly up to 57.5 µM
Outline: as §3

Es-2 = assay: as above; settings: Gynecologic cancer cell panel viability, ATPlite luminescence, 48 h; series mostly up to 57.5 µM
Outline: as §3

HeLa = assay: as above; settings: Gynecologic cancer cell panel viability, ATPlite luminescence, 48 h; series mostly up to 57.5 µM
Outline: as §3

Hek293T = assay: as above; settings: Gynecologic cancer cell panel viability, ATPlite luminescence, 48 h, control line for the selectivity index; series mostly up to 57.5 µM
Outline: as §3

JEG-3 = assay: as above; settings: Gynecologic cancer cell panel viability, ATPlite luminescence, 48 h; series mostly up to 57.5 µM
Outline: as §3

HACAT [1] = assay: qHTS assay to identify novel small-molecules to repurpose for Merkel cell carcinoma treatment (AID 1296009); settings: MCC and control cell lines, CellTiter-Glo viability, 72 h; at 44.8 µM (top of the series) unless noted; further: nearly all actives have a fitted effect of over 60% in size; further: potency means the concentration at half of the fitted maximal effect
Outline: as §2

MKL-1 = assay: as above; settings: MCC and control cell lines, CellTiter-Glo viability, 72 h; series mostly up to 46 µM
Outline: as §2

MKL-2 = assay: as above; settings: MCC and control cell lines, CellTiter-Glo viability, 72 h; series mostly up to 46 µM
Outline: as §2

UISO = assay: as above; settings: MCC and control cell lines, CellTiter-Glo viability, 72 h; series mostly up to 46 µM
Outline: as §2

KB-3-1 = assay: Cytotoxic Profiling of Annotated Libraries Using Quantitative High-Throughput Screening (AID 1296008); settings: Five cell lines viability, CellTiter-Glo ATP luminescence, 48-72 h; max response: stronger effect = lower value; further: nearly all actives have a fitted effect of over 60% in size; further: potency means the concentration at half of the fitted maximal effect
Outline: as §1

MCC-26 = assay: qHTS assay to identify novel small-molecules to repurpose for Merkel cell carcinoma treatment (AID 1296009); settings: MCC and control cell lines, CellTiter-Glo viability, 72 h; series mostly up to 46 µM; further: nearly all actives have a fitted effect of over 60% in size; further: potency means the concentration at half of the fitted maximal effect
Outline: as §2

HEK293 = assay: Cytotoxic Profiling of Annotated Libraries Using Quantitative High-Throughput Screening (AID 1296008); settings: Five cell lines viability, CellTiter-Glo ATP luminescence, 48-72 h; max response: stronger effect = lower value; further: nearly all actives have a fitted effect of over 60% in size; further: potency means the concentration at half of the fitted maximal effect
Outline: as §1

HaCat [2] = assay: as above; settings: Five cell lines viability, CellTiter-Glo ATP luminescence, 48-72 h; max response: stronger effect = lower value
Outline: as §1
On the % scale 0 is the no-effect control and ±100 the full control effect.

Q: Which results are given for `CC(C)n1cnc2c(NCCc3ccc(O)cc3)nc(-c3csc4ccccc34)nc21`?
A: max response (NIH3T3): -7.93%; Potency (MCC-13): inactive; Potency (WaGa): inactive; Potency (C33A): inactive; Potency (CASKI): inactive; Potency (Es-2): inactive; Potency (HeLa): inactive; Potency (Hek293T): inactive; Potency (JEG-3): inactive

Q: What does the source list for `CN1[C@H]2CC(OC(=O)[C@@H](CO)c3ccccc3)C[C@H]1[C@H]1O[C@H]12` (stereo partly specified)?
A: outcome (HACAT [1]): inactive [at 17.4 µM]; Potency (MCC-13): inactive; Potency (MKL-1): inactive; Potency (MKL-2): inactive; Potency (UISO): inactive; Potency (WaGa): inactive

Q: With `C[C@H](NCc1ccc(OCc2cccc(F)c2)cc1)C(N)=O` as the molecule, how does the Potency (KB-3-1) read?
A: 9.35 µM (active)

Q: And the Potency (NIH3T3)?
A: 4.18 µM (active)

Q: And the Potency (MCC-26)?
A: 20.9 µM (active)

Q: What about the Potency (MKL-1) of the same molecule?
A: 10.5 µM (active)

Q: And the Potency (UISO)?
A: 16.6 µM (active)

Q: What about the Potency (WaGa) of the same molecule?
A: 18.7 µM (active)

Q: Which results are given for `CCc1cnn2c(NCc3ccc[n+]([O-])c3)cc(N3CCCC[C@@H]3CCO)nc12`?
A: Potency (HEK293): 0.0332 µM (active); Potency (NIH3T3): 0.105 µM (active); Potency (MCC-26): 0.0833 µM (active); Potency (MKL-2): 0.0418 µM (active); Potency (UISO): 0.0935 µM (active)

Q: Which results are given for `CC(C=CC1=C(C)CCCC1(C)C)=CC=CC(C)=CC(=O)Nc1ccc(O)cc1`?
A: Potency (HEK293): 6.79 µM (active); Potency (KB-3-1): 38.2 µM (active); Potency (NIH3T3): 48.1 µM (active); Potency (MCC-13): inactive; Potency (MKL-2): 30.3 µM (active)

Q: Which results are given for `N#CC(=C(N)Sc1ccc(N)cc1)c1ccccc1C(F)(F)F`?
A: Potency (HaCat [2]): 1.66 µM (active); max response (KB-3-1): -9.42%; Potency (MCC-26): inactive; Potency (MKL-1): inactive; Potency (MKL-2): inactive; Potency (UISO): inactive; Potency (WaGa): inactive

Q: What does the source list for `O=C(NC1CC1)c1cccc(-c2ccc3c(NC(=O)C4CC4)n[nH]c3c2)c1`?
A: Potency (KB-3-1): 4.18 µM (active); Potency (MKL-2): inactive

Q: What does the source list for `CCc1ccc(C(=O)Nc2cc(CN3CCN(C)CC3)cc(C(F)(F)F)c2)cc1C#Cc1cnc2ccnn2c1`?
A: Potency (HEK293): 10.5 µM (active); Potency (KB-3-1): 8.33 µM (active); Potency (MKL-2): 18.7 µM (active)

Q: Which results are given for `NC(=NCCCCCCN=C(N)N=C(N)Nc1ccc(Cl)cc1)N=C(N)Nc1ccc(Cl)cc1`?
A: Potency (HEK293): 13.2 µM (active); Potency (KB-3-1): 8.33 µM (active); Potency (MCC-26): inactive; Potency (MKL-2): 11.8 µM (active)

Q: `CC(C)[C@H](CO)Nc1nc(Nc2cccc(Cl)c2)c2ncn(C(C)C)c2n1` was tested. Which Potency (HaCat [2]) did it give?
A: 16.6 µM (active)

Q: And the Potency (NIH3T3)?
A: 10.5 µM (active)

Q: And the Potency (MCC-26)?
A: inactive

Q: With `C=CC(=O)Nc1cc(NC(=O)c2ccc(C)c(NC(=O)c3ccno3)c2)cc(C(F)(F)F)c1` as the molecule, how does the outcome (HaCat [2]) read?
A: inactive

Q: What about the max response (NIH3T3) of the same molecule?
A: -0.953%

Q: And the outcome (HACAT [1])?
A: inactive

Q: What about the Potency (MCC-13) of the same molecule?
A: inactive

Q: And the Potency (MCC-26)?
A: inactive

Q: What about the Potency (WaGa) of the same molecule?
A: 18.7 µM (active)
